Assays:
Conditions in all cases: concentration: 1 μM, replicates: in singlicate; n = 1
SgK110 = tested on: SgK110
TAK1 = tested on: T1, TAK1
T1 construct: gene MAP3K7

TAOK1 = tested on: TAOK1
TAOK2 = tested on: TAOK2
TAOK3 = tested on: TAOK3
TBK1 = tested on: TBK1
TEC = tested on: TEC
TESK1 = tested on: TESK1
TGFBR2 = tested on: TGFBR2
TIE1 = tested on: TIE1
TIE2 = tested on: T2, TIE2
T2 construct: gene TEK

TLK1 = tested on: TLK1
TLK2 = tested on: TLK2
TNIK = tested on: TNIK
TNK1 = tested on: TNK1
TNK2 = tested on: TNK2
TNNI3K = tested on: TNNI3K
TRKA = tested on: T3, TRKA
T3 construct: gene NTRK1

TRKB = tested on: TRKB
TGFBR1 = tested on: TGFBR1
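Note: KINOMEscan kinase panel screen.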

SMILES | %Inh (SgK110) [%] | %Inh (TAK1) [%] | %Inh (TAOK1) [%] | %Inh (TAOK2) [%] | %Inh (TAOK3) [%] | %Inh (TBK1) [%] | %Inh (TEC) [%] | %Inh (TESK1) [%] | %Inh (TGFBR2) [%] | %Inh (TIE1) [%] | %Inh (TIE2) [%] | %Inh (TLK1) [%] | %Inh (TLK2) [%] | %Inh (TNIK) [%] | %Inh (TNK1) [%] | %Inh (TNK2) [%] | %Inh (TNNI3K) [%] | %Inh (TRKA) [%] | %Inh (TRKB) [%] | %Inh (TGFBR1) [%]
Clc1cccc(-c2nc(Nc3ccncc3)c3ccccc3n2)c1 [GW873004] | 38 | 0 | 0 | 4 | 0 | 11 | 17 | 19 | 17 | 0 | 48 | 0 | 0 | 0 | 59 | 40 | 0 | 0 | 0 | –
Cc1ccc(C)c(NC(=O)NCCNc2ccnc(Nc3ccc(F)cc3)n2)c1 [GSK1379878] | 0 | 0 | 0 | 0 | 0 | 7 | 0 | 32 | 0 | 0 | 0 | 1 | 0 | 0 | 0 | 9 | 0 | 10 | 0 | 0
c1ccc(-c2ccc3c(-c4ccnc(Nc5ccc6c(c5)OCCO6)n4)cnn3n2)cc1 [GW818941] | 0 | 0 | 0 | 0 | 5 | 22 | 0 | 12 | 22 | 22 | 8 | 0 | 0 | 1 | 0 | 12 | 17 | 34 | 0 | 11
OCCOCCn1ccc2ncnc(Nc3ccc(Oc4cccc(Cl)c4)c(Cl)c3)c21 | 0 | 0 | 0 | 0 | 0 | 7 | 0 | 0 | 0 | 0 | 31 | 0 | 0 | 0 | 0 | 0 | 0 | 0 | 0 | 7
CSc1nn2c(=O)cc(N3CCOCC3)nc2n1Cc1cccc(Cl)c1Cl [GSK2347225] | 0 | 0 | 2 | 0 | 3 | 10 | 18 | 7 | 0 | 14 | 2 | 4 | 0 | 3 | 3 | 24 | 15 | 1 | 0 | 0
O=C(Nc1n[nH]c2nc(-c3ccco3)c(Br)cc12)c1ccc(CN2CCCC2)cc1.O=C(O)[C@H](O)[C@@H](O)C(=O)O [SB-742352] | 50 | 0 | 0 | 0 | 0 | 13 | 0 | 8 | 0 | 0 | 0 | 3 | 0 | 14 | 38 | 0 | 12 | 18 | 0 | 0
Cl.Cl.c1ccc(-c2cc3ccncc3cc2OC2CCNCC2)cc1 [GSK1122999] | 0 | 0 | 0 | 0 | 4 | 21 | 12 | 7 | 0 | 1 | 0 | 0 | 7 | 0 | 6 | 27 | 26 | 0 | 0 | 2
COc1cc2c(Nc3cccc(NC(=O)c4ccccc4)c3)ncnc2cc1OCCCN1CCOCC1 [GSK223810] | 0 | 0 | 0 | 0 | 0 | 1 | 0 | 0 | 0 | 24 | 0 | 0 | 0 | 0 | 22 | 13 | 25 | 45 | 0 | 0
FC(F)(F)c1ccc(-c2nn3ncccc3c2-c2ccnc(Nc3cccc(C(F)(F)F)c3)n2)cc1 [GW828205] | 23 | 0 | 0 | 32 | 0 | 51 | 7 | 3 | 0 | 0 | 52 | 0 | 8 | 0 | 0 | 0 | 0 | 0 | 0 | 0
CNc1nccc(-c2c(-c3ccc(F)cc3)ncn2CCCN2CCOCC2)n1 [SB-222516] | 7 | 0 | 0 | 0 | 0 | 5 | 33 | 10 | 16 | 0 | 0 | 0 | 0 | 0 | 4 | 0 | 0 | 0 | 19 | 0
COC(=O)c1c(-c2ccccc2)c2cc(Cl)ccc2c(=O)n1Cc1ccc(S(C)(=O)=O)cc1 | 46 | 17 | 0 | 0 | 0 | 20 | 0 | 0 | 5 | 4 | 0 | 19 | 0 | 4 | 0 | 0 | 19 | 0 | 0 | 7
CC(C)N1CCC(n2cnc(-c3ccc(F)cc3)c2-c2ccnc(N)n2)CC1 [SB-223132] | 0 | 0 | 0 | 0 | 0 | 50 | 6 | 23 | 0 | 0 | 96.9 | 5 | 0 | 11 | 3 | 0 | 4 | 0 | 0 | 25
C[C@H]1CC[C@@H](C(=O)Nc2ccccc2)CN1c1cc(-c2ccc3c(N)n[nH]c3c2)nc(N)n1 [GSK2283293] | 0 | 0 | 0 | 0 | 0 | 7 | 11 | 26 | 0 | 26 | 0 | 4 | 0 | 0 | 0 | 17 | 0 | 0 | 0 | 14
Fc1ccc(Nc2nccc(-c3c(-c4ccc(Cl)cc4)nn4ncccc34)n2)cc1F [GW829058] | 9 | 38 | 10 | 16 | 27 | 31 | 8 | 16 | 0 | 38 | 18 | 0 | 12 | 89 | 24 | 0 | 3 | 13 | 0 | 0
Cl.Fc1ccccc1COc1ccc(Nc2ncnc3ccc(-c4nnc(C(F)(F)F)o4)cc23)cc1Cl [GW424170] | 0 | 0 | 0 | 0 | 0 | 7 | 5 | 29 | 0 | 0 | 0 | 4 | 0 | 0 | 0 | 0 | 0 | 3 | 6 | 0

Source: publication PMC5540273 (PLoS ONE, 2017)
